Our source for the growth values is PubChem BioAssay (NCI).

About 83,000 compounds went through this panel and 20% of them were active in at least one assay; those are over-represented in the sample as a whole.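 Interpretation: 100, growth as untreated; towards 0, rising growth inhibition; 0, no net growth; 0 to -100, cell death. Compounds scoring below 10 were considered active.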 A number with no mark means an inactive call. Calls of active or inactive are those of the source.

Test systems include SR leukemia; RPMI-8226 leukemia; OVCAR-8 ovarian; OVCAR-5 ovarian; OVCAR-4 ovarian; SK-OV-3 ovarian; IGROV1 ovarian; OVCAR-3 ovarian; HS 578T breast; NCI/ADR-RES ovarian; T-47D breast; BT-549 breast; MDA-MB-435 melanoma; SW-620 colon; MCF7 breast; HCT-116 colon; HCC-2998 colon; KM12 colon.
What all share (assay): NCI-60 one-dose screen, 48 h (100 = growth as untreated, 0 = no growth, -100 = all killed)
Holding throughout (conditions): 10 µM unless noted

Consider `O=c1c2cc(-c3ccccc3)sc2nc2sc(-c3ccccc3)nn12`, for which the growth with SR leukemia is 99.1%; in the experiment on RPMI-8226 leukemia, 92.4%; with OVCAR-8 ovarian it was 104%; with OVCAR-5 ovarian, 115%; in the experiment on OVCAR-4 ovarian it was 105%; with SK-OV-3 ovarian, 108%. Besides, the growth was 109% with IGROV1 ovarian; 108% with OVCAR-3 ovarian; 96% in the experiment on HS 578T breast; 107% with NCI/ADR-RES ovarian; 99.3% in the experiment with T-47D breast; 118% in the experiment with BT-549 breast. In addition, the growth in the experiment with MDA-MB-435 melanoma is 105%; in the experiment with SW-620 colon, 103%; in the experiment with MCF7 breast it was 97.6%; in the experiment with HCT-116 colon, 102%; in the experiment with HCC-2998 colon, 101%; in the experiment with KM12 colon, 101%.

Turning to `CC(C)(C)n1cc(-c2ccnc(NCCNS(=O)(=O)c3cccc4ccccc34)c2)c(-c2cccc(F)c2)n1`, the growth in the experiment with SR leukemia was -20.7% (active); with RPMI-8226 leukemia, -31.8% (active); in the experiment on OVCAR-8 ovarian it was 7.39% (active); in the experiment with OVCAR-5 ovarian it was -15% (active); in the experiment with OVCAR-4 ovarian it was -0.264% (active); in the experiment on SK-OV-3 ovarian it was 6.65% (active). Also, the growth in the experiment on IGROV1 ovarian is 4.03% (active); with OVCAR-3 ovarian, -68.6% (active); with HS 578T breast, -35.7% (active); with NCI/ADR-RES ovarian it was -9.97% (active); in the experiment with T-47D breast, -12.6% (active); with BT-549 breast, -80.9% (active). In addition, the growth in the experiment on MDA-MB-435 melanoma is -31.8% (active); with SW-620 colon it was -26% (active); in the experiment on MCF7 breast, -35% (active); in the experiment with HCT-116 colon, -87.2% (active); in the experiment with HCC-2998 colon, -41.8% (active); in the experiment on KM12 colon it was -14% (active).

In the case of `CCOC(=O)Cn1c(O)c(N=Nc2ccc(S(N)(=O)=O)cc2)c2cc(Br)ccc21`, the growth with SR leukemia was 75.3%; in the experiment with RPMI-8226 leukemia, 79.5%; with OVCAR-8 ovarian, 56.5%; in the experiment on OVCAR-5 ovarian, 85.9%; with OVCAR-4 ovarian it was 31.2%; in the experiment on SK-OV-3 ovarian, 81.9%. In addition, the growth in the experiment with IGROV1 ovarian is 73%; in the experiment with OVCAR-3 ovarian, 84.9%; with HS 578T breast, 89.7%; in the experiment with NCI/ADR-RES ovarian it was 89.7%; in the experiment with T-47D breast, 78.1%; with BT-549 breast, 119%. The growth in the experiment with MDA-MB-435 melanoma was 92%; in the experiment with SW-620 colon it was 62.7%; in the experiment with MCF7 breast it was 84%; with HCT-116 colon it was 13.9%; in the experiment with HCC-2998 colon, 95.5%; in the experiment with KM12 colon, 70.7%.

As for `COc1ccc(C(=O)Nc2ncc(Cc3cccc(Cl)c3)s2)cc1OC`, the growth was 17% in the experiment on SR leukemia; 21.3% in the experiment on RPMI-8226 leukemia; 35.6% in the experiment on OVCAR-8 ovarian; 49.3% with OVCAR-5 ovarian; 60.2% with OVCAR-4 ovarian; 34.9% in the experiment on SK-OV-3 ovarian. Moreover, the growth with IGROV1 ovarian was 40.2%; in the experiment on OVCAR-3 ovarian it was 7.51% (active); with HS 578T breast, 30.9%; in the experiment with NCI/ADR-RES ovarian, 20.9%; with T-47D breast, 3.79% (active); with BT-549 breast it was 50.7%. Moreover, the growth in the experiment with MDA-MB-435 melanoma is 0.543% (active); in the experiment on SW-620 colon it was 27.4%; with MCF7 breast, 11%; with HCT-116 colon, 27.2%; in the experiment on HCC-2998 colon, 16.9%; in the experiment with KM12 colon it was 18%.

As to `O=C1/C(=C/c2ccc(Cl)cc2)COc2ccc(O)c(O)c21`, the growth was 15% with SR leukemia; 1.87% (active) in the experiment on RPMI-8226 leukemia; 4.8% (active) in the experiment with OVCAR-8 ovarian; -22.9% (active) in the experiment with OVCAR-5 ovarian; 27.6% in the experiment on OVCAR-4 ovarian; 65.7% with SK-OV-3 ovarian. Further, the growth with IGROV1 ovarian is -38% (active); in the experiment with OVCAR-3 ovarian, -27.2% (active); with HS 578T breast it was 20.4%; in the experiment on NCI/ADR-RES ovarian it was 3.66% (active); in the experiment on T-47D breast, -14.8% (active); in the experiment with BT-549 breast, 5.45% (active). Further, the growth was 1.56% (active) in the experiment on MDA-MB-435 melanoma; -9.64% (active) with SW-620 colon; 9.76% (active) with MCF7 breast; 0.395% (active) with HCT-116 colon; 5.98% (active) in the experiment with HCC-2998 colon; -2.9% (active) in the experiment with KM12 colon.

With `c1cnc2[nH]cc(-c3csc(-c4cn(CCCN5CCOCC5)c5ccccc45)n3)c2c1`, the growth in the experiment on SR leukemia is 2.93% (active); with RPMI-8226 leukemia it was 24.4%; with OVCAR-8 ovarian, 62.4%; with OVCAR-5 ovarian it was 62.1%; in the experiment with OVCAR-4 ovarian, 45.1%; with SK-OV-3 ovarian, 73.4%. Moreover, the growth in the experiment on IGROV1 ovarian is 35.3%; in the experiment with OVCAR-3 ovarian, 64.4%; in the experiment on HS 578T breast it was 28.5%; in the experiment with NCI/ADR-RES ovarian, 60.1%; in the experiment with T-47D breast it was 27.1%; with BT-549 breast, 50.3%. Besides, the growth in the experiment on MDA-MB-435 melanoma was 6.18% (active); in the experiment on SW-620 colon it was 39.5%; with MCF7 breast it was 28.6%; in the experiment on HCT-116 colon it was 29.8%; with HCC-2998 colon it was 58.6%; in the experiment with KM12 colon, 28.1%.

As to `C=C(CNCCc1ccc(O)cc1)[C@@H]1CC[C@]2(CO)CC[C@]3(C)[C@H](CC[C@@H]4[C@@]5(C)CCC(NCCO)C(C)(C)[C@@H]5CC[C@]43C)[C@@H]12` (some centres undefined), the growth was -42.3% (active) in the experiment on SR leukemia; -45.9% (active) in the experiment on RPMI-8226 leukemia; -49.7% (active) in the experiment on OVCAR-8 ovarian; 4.67% (active) with OVCAR-5 ovarian; -15.9% (active) in the experiment on OVCAR-4 ovarian; 86.4% with SK-OV-3 ovarian. Moreover, the growth is -37.1% (active) with IGROV1 ovarian; -41.7% (active) with OVCAR-3 ovarian; -61.1% (active) in the experiment on HS 578T breast; 53.8% in the experiment on NCI/ADR-RES ovarian; -64.2% (active) in the experiment on T-47D breast; -68.1% (active) in the experiment with BT-549 breast. Also, the growth in the experiment with MDA-MB-435 melanoma was -92.1% (active); in the experiment with SW-620 colon, -82.4% (active); in the experiment with MCF7 breast, -72.3% (active); in the experiment with HCT-116 colon, -92.5% (active); in the experiment on HCC-2998 colon, -84.3% (active); with KM12 colon, -25.8% (active).

On to `Cn1ccnc1C(=O)C(=O)Nc1ccc(CC(=O)Nc2ccccc2)cc1`, for which the growth in the experiment with SR leukemia was 106%; with RPMI-8226 leukemia, 107%; in the experiment with OVCAR-8 ovarian, 109%; with OVCAR-5 ovarian, 101%; in the experiment on OVCAR-4 ovarian, 110%; in the experiment on SK-OV-3 ovarian, 115%. Further, the growth with IGROV1 ovarian was 103%; in the experiment with OVCAR-3 ovarian it was 108%; in the experiment with HS 578T breast, 101%; in the experiment on NCI/ADR-RES ovarian, 103%; in the experiment with T-47D breast, 112%; in the experiment on BT-549 breast, 103%. Moreover, the growth in the experiment with MDA-MB-435 melanoma was 101%; in the experiment with SW-620 colon, 102%; with MCF7 breast, 92.1%; in the experiment with HCT-116 colon, 114%; in the experiment on HCC-2998 colon, 106%; in the experiment with KM12 colon, 105%.
